Drawing on paper PMC7862700, “An all-to-all approach to the identification of sequence-specific readers for epigenetic DNA modifications on cytosine”, this text covers binding signal for three sequences.

Common to all, as to assay: DAPPL (digital affinity profiling via proximity ligation, sequencing); 10 mM Tris-HCl pH 7.5, 50 mM NaCl, 1 mM DTT, 4% glycerol, room temperature, 30 min; GST-TFs on glutathione beads, 16-mer random dsDNA library, 0.1% formaldehyde crosslink after washing; high values mean tight binding
One assay deals with HSF1 (Homo sapiens, UniProt Q00613 1-529). The following applies: protein: recombinant; tags: N-terminal GST; chain copies: 3; dsDNA, one strand shown. In short, it runs like this:
(§1)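 Each value of binding signal is a hexamer's read frequency for a factor divided by the same hexamer's frequency in the tag-only sample. Barcoded, bead-captured GST fusions of human transcription factors made in yeast were pooled with that sample and incubated with 200 nmole of a random double-stranded 16-mer DNA library in Tris/NaCl/DTT/glycerol buffer at room temperature for 30 min. Washing, 0.1% formaldehyde crosslinking, proximity ligation, PCR and Illumina NextSeq500 sequencing followed.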

The target in a further assay is T1, FLI1 (Homo sapiens, UniProt Q01543 1-452).
T1 sequence: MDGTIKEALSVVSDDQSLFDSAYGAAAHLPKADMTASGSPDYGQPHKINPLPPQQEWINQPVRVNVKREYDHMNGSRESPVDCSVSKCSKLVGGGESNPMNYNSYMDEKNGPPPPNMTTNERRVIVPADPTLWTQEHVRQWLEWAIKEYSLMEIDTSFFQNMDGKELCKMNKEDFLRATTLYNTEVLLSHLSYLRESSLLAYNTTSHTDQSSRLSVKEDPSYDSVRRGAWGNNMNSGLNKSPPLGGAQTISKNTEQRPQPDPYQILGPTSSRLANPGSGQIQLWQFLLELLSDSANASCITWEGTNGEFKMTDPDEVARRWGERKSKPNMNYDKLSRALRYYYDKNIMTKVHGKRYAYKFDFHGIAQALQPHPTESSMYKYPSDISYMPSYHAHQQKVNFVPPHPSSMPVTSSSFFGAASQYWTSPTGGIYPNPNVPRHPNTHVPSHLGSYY
The following applies: protein: recombinant; tags: N-terminal GST; dsDNA, one strand shown. In short, it runs like this:
as §1

Another assay addresses T2, ERG (Homo sapiens, UniProt P11308 1-479).
T2 sequence: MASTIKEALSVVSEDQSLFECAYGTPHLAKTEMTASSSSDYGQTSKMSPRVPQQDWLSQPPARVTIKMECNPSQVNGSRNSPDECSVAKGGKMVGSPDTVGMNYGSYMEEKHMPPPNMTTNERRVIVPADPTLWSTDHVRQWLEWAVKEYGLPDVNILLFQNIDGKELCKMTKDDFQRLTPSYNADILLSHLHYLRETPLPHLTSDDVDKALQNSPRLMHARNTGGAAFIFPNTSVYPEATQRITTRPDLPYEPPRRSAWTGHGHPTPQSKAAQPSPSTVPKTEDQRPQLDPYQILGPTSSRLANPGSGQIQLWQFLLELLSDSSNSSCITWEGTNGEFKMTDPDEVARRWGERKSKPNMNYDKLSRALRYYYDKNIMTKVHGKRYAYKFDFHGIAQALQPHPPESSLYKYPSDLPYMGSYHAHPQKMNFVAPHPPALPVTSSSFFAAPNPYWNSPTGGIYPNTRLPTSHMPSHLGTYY
The following applies: protein: recombinant; tags: N-terminal GST; dsDNA, one strand shown. Put shortly:
as §1

The next assay deals with T3, EHF (Homo sapiens, UniProt Q9NZC4 1-300).
T3 sequence: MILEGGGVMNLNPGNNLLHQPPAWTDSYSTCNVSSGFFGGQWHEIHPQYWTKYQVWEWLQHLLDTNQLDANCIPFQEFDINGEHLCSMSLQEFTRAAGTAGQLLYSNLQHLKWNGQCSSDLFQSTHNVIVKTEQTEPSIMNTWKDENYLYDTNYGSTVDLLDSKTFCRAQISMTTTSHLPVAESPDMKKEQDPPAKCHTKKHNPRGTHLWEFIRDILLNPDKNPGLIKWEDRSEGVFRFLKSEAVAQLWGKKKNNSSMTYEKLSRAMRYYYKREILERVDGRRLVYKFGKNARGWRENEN
The following applies: protein: recombinant; tags: N-terminal GST; dsDNA, one strand shown. Put shortly:
as §1

The target in the next assay is SPIB (Homo sapiens, UniProt Q01892 1-262). The following applies: protein: recombinant; tags: N-terminal GST; dsDNA, one strand shown. Put shortly:
as §1

The next assay has as its target T4, ELF3 (Homo sapiens, UniProt P78545 1-371).
T4 sequence: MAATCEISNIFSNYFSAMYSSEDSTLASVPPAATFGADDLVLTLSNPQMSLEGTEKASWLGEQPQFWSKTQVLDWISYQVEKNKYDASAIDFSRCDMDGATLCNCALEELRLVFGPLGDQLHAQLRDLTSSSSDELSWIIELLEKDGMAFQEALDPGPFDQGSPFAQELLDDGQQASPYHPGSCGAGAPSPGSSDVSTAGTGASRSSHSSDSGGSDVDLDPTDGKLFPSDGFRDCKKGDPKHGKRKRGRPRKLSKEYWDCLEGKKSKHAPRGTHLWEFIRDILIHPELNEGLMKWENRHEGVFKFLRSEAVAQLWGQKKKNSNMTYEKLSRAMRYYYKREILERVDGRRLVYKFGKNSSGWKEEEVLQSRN
The following applies: protein: recombinant; tags: N-terminal GST; dsDNA, one strand shown. Put shortly: as §1

The target in the next assay is ETV1 (Homo sapiens, UniProt P50549 1-477). The following applies: protein: recombinant; tags: N-terminal GST; dsDNA, one strand shown. Put shortly: as §1
Sequence of ETV1 (P50549 whole entry): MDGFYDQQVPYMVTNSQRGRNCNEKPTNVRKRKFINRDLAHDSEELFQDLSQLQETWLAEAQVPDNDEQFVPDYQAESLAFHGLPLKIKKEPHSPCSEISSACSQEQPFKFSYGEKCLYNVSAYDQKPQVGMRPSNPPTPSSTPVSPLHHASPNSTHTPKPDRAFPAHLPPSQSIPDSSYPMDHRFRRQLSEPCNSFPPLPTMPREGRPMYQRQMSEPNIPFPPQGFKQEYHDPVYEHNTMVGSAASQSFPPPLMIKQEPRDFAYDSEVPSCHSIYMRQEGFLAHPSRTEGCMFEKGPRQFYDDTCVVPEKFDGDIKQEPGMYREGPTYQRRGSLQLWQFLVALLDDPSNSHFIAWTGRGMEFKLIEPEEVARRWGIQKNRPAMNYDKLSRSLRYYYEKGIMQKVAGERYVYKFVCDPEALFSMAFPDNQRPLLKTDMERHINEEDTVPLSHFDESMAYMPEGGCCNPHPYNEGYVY
The target of another assay is T5, ETV2 (Homo sapiens, UniProt O00321 1-342).
T5 sequence: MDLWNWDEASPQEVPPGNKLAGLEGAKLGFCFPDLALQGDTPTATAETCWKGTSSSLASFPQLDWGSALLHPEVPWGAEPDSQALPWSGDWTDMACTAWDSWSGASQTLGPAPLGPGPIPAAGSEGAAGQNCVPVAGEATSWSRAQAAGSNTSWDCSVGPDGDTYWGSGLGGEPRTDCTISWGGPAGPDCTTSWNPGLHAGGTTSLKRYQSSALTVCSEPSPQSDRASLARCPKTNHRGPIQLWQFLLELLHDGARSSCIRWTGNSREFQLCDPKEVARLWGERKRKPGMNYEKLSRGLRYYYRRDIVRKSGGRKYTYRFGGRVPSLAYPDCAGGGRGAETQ
The following applies: protein: recombinant; tags: N-terminal GST; dsDNA, one strand shown. Put shortly:
as §1

In a further assay the target is T6, ETV7 (Homo sapiens, UniProt Q9Y603 1-341).
T6 sequence: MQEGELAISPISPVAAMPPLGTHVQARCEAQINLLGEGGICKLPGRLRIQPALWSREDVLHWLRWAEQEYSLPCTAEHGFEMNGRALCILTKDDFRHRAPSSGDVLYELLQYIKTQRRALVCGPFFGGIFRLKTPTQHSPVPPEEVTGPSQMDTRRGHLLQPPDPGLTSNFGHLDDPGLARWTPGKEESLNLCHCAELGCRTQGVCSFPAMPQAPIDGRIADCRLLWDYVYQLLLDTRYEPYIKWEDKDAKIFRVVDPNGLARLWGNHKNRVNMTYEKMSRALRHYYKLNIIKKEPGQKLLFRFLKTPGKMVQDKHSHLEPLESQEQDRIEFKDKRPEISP
The following applies: protein: recombinant; tags: N-terminal GST; dsDNA, one strand shown. In short, it runs like this: as §1

In another assay the target is T7, ETV3 (Homo sapiens, UniProt P41162-2 1-143).
T7 sequence: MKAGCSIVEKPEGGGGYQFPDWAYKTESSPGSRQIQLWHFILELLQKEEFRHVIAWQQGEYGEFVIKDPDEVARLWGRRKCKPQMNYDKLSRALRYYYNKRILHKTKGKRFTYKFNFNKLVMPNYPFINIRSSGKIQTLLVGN
The following applies: protein: recombinant; tags: N-terminal GST; dsDNA, one strand shown. In short, it runs like this: as §1

Another assay has as its target ETV6 (Homo sapiens, UniProt P41212 1-452). The following applies: protein: recombinant; tags: N-terminal GST; dsDNA, one strand shown. In short, it runs like this:
as §1

Sequence of SPIB (Q01892 whole entry): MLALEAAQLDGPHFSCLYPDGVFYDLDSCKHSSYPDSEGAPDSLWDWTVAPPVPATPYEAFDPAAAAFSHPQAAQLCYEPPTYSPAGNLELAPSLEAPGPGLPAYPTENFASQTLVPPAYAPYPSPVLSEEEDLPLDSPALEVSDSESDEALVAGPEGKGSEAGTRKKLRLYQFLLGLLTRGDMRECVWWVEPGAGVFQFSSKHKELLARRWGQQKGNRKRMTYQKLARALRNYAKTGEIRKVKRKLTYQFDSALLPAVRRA
Sequence of HSF1 (Q00613 whole entry, the tested form may be a part): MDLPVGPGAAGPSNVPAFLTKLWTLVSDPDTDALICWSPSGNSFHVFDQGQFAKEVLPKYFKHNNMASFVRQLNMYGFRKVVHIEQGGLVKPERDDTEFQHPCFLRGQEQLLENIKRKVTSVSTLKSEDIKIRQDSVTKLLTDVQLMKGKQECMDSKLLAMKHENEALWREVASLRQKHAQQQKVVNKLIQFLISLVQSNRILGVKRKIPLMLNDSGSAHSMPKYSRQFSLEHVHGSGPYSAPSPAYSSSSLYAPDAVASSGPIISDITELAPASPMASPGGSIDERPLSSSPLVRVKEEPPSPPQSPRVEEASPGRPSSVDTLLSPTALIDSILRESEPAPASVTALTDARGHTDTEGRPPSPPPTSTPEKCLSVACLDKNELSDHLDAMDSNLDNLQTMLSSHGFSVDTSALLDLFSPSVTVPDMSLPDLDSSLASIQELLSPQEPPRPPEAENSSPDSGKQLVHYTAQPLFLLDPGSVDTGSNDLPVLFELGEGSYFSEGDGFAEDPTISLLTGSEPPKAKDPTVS
Sequence of ETV6 (P41212 whole entry): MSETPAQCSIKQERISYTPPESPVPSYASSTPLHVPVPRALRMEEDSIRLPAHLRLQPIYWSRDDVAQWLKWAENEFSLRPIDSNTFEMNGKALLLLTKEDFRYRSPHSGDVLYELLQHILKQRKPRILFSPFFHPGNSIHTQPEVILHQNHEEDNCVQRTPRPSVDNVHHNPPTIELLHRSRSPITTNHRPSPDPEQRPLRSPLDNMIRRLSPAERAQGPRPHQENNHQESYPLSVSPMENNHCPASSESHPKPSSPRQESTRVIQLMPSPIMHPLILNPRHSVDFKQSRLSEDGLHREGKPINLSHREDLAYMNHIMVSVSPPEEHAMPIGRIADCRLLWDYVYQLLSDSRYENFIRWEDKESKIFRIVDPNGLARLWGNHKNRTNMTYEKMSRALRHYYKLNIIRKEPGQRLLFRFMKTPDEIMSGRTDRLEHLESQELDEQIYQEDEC

AGAAGG: in the assay with HSF1, the binding signal is 1.28 fold enrichment (6-mer frequency, TF over GST control).
Take ACGTCA: the binding signal in the assay with FLI1 is 1.01 fold enrichment (6-mer frequency, TF over GST control); with ERG, 1.01 fold enrichment (6-mer frequency, TF over GST control); in the assay with EHF it was 1.01 fold enrichment (6-mer frequency, TF over GST control); with SPIB, 1.09 fold enrichment (6-mer frequency, TF over GST control); with ELF3, 1.03 fold enrichment (6-mer frequency, TF over GST control); in the assay with ETV1, 1.05 fold enrichment (6-mer frequency, TF over GST control).
For TGCGGT, the binding signal is 1.09 fold enrichment (6-mer frequency, TF over GST control) in the assay with FLI1; 1.07 fold enrichment (6-mer frequency, TF over GST control) in the assay with EHF; 1.02 fold enrichment (6-mer frequency, TF over GST control) with SPIB; 1.08 fold enrichment (6-mer frequency, TF over GST control) in the assay with ETV2; 1 fold enrichment (6-mer frequency, TF over GST control) with ETV7; 1.01 fold enrichment (6-mer frequency, TF over GST control) with ETV3. Also, in the assay with ETV6, the binding signal was 1.03 fold enrichment (6-mer frequency, TF over GST control).
